Screens: PubChem BioAssay, several laboratories
Efflux pump mplx: antifungal efflux pump inhibition, Nile Red retention | S. cerevisiae Candida pump triplex | inhibition, % at 10 µM | actives 0.44% (n = 330,000) | AID 485275;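 active = plate passing quality check with inhibition over a set limit, or well fluorescence over plate mean plus 4 SD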;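 also: Nile Red retained in pooled yeast measured as flow cytometry median fluorescence; 0% = buffer negative control and 100% = Enniatin B positive control; higher means more Nile Red kept so more efflux inhibition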
A1 inh: inhibitors of the anti-apoptotic protein A1, read as caspase activation. MEF A1-2A-BIM cells, Caspase-Glo 3/7 luminescence, 3 h; percent of clofoctol response, vehicle zero. caspase activation, % (test concentration not listed). actives 0.066% (n = 330,000). AID 2462;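 active = over half of replicate activation scores above 10%, or exactly half above 10 with the replicate mean above 10; inconclusive = replicate mean below 10 yet half the replicates above 10; inactive = over half of replicates below 10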
AHR act: activators of human aryl hydrocarbon receptor; P35869; AHR-responsive luciferase reporter cells, luminescence; activation, % at 5 µM; actives 2.5% (n = 320,000); AID 2796; in the data active = activation above about 47%;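 also: 0% = vehicle wells and 100% = reference agonist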
VLA-4 inh: inhibition in a human VLA-4 binding assay | VLA-4 expressing cells, ligand binding flow cytometry | inhibition, % (about 7 µM as worked out from the volumes in the protocol) | actives 0.2% (n = 330,000) | AID 2557; in the data active = inhibition above about 50%
SUMO Mot1 rescue: inhibitors of SUMOylation pathway: yeast Mot1-301 growth rescue; growth rescue, % at 18.8 µM; AID 2716; actives 1% (n = 320,000); S. cerevisiae Mot1-301 growth rescue, ATP luminescence, 38.5C; percent above DMSO median, 100 means doubled;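 active = every valid replicate shows activation above 250% relative to neutral control wells; inactive = the rest, any valid replicate at or below 250%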;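 also: OY570 slx delta 5 strain wells were the positive control but not used for scaling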
ALR inh: inhibitors of human sulfhydryl oxidase ALR; P55789; purified ALR, DTT oxidation, H2O2 HRP-luminol luminescence; actives 3.8% (n = 290,000); inhibition, % (no concentration beside the values);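 active = mean replicate inhibition above about 79%, with every replicate also reaching it, limit read from the data; inconclusive = only one of the two criteria met; inactive = mean below limit and not every replicate reaching it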
Target sequence (P55789 whole entry, looked up): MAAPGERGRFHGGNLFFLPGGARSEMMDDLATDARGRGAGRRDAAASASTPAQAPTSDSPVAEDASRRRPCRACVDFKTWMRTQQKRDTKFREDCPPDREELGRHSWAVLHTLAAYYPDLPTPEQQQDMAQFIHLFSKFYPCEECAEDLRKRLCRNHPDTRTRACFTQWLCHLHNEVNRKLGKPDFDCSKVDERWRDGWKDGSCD
The depositor's hits bear a star; ? = inconclusive; · = no result given. Compounds with a hit are over-represented: about 7.2% of the library has one in this group of screens.

SMILES	Efflux pump mplx	A1 inh	AHR act	VLA-4 inh	SUMO Mot1 rescue	ALR inh
CCCCOc1ccc(-c2cn3ccccc3n2)cc1[N+](=O)[O-]	0	-7	-5	5	-15	-9
C/C(=N\Nc1nc(C)cc(-c2ccccc2)n1)c1ccc(C)o1	0	1	47*	4	-9	5
CCN(C[C@H]1N[C@@](C)(C(=O)OC)[C@H]2C(=O)N(C)C(=O)[C@@H]12)S(=O)(=O)c1ccc(C(F)(F)F)cc1	0	0	0	32	-5	·
Cc1cc(O)cc(C)c1NS(=O)(=O)c1ccc2ccccc2c1	0	-1	4	10	3	79*
CC(OC(=O)CCN=C1NS(=O)(=O)c2ccccc21)C(=O)N(C)C1CCCCC1 (centres undefined)	0	1	-2	5	·	·
COc1ccc(OC(=O)COc2ccc(C)cc2)cc1	0	-1	0	-4	4	6
C=CCn1c(O)c(C2=c3ccccc3=NC2=O)s/c1=N/c1nccs1	0	0	59*	14	2	·
COc1ccc2c(c1OC)C(=O)N1N=C(c3ccc(O)cc3)CC21 (centres undefined)	0	0	3	-16	-14	99*
COc1cccc2c(=O)c3ccoc3n(C)c12	0	-1	-1	-6	350*	19
COc1ccc(N2CCN(CCOc3ccc4c(C)cc(=O)oc4c3)CC2)cc1	0	-2	-6	4	-8	10
Fc1ccc(CNC(=S)Nc2ccc(OC(F)F)cc2)cc1	0	0	6	-11	-16	2
O=c1oc2ccccc2cc1NCc1ccccc1O	0	-3	-1	-9	-9	96*
COc1ccc(OC)c2c1sc(=NC(=O)C1COc3ccccc3O1)n2C (centres undefined)	0	0	1	-5	171	-2
Fc1ccc(N=Cc2ccc[nH]2)cc1	0	-1	0	10	-13	-6
CCOc1ccccc1NS(=O)(=O)c1c(C)[nH]c(C)c1C(=O)N1CCCCC1	0	0	2	4	-6	-2
COCCCNC(=O)c1c(NC(=O)c2cccs2)sc2c1CCCC2	0	-1	4	-20	-2	86*
N#Cc1c2ccc(OCC(N)=O)cc2n2ccccc12	0	0	9	-12	371*	-50
S=c1[nH]nc(Cc2cccs2)n1-c1ccccc1	0	1	1	-10	293	30
CCOC(=O)C1CCCN(c2c(NCCCN(CC)c3ccccc3)c(=O)c2=O)C1 (centres undefined)	0	0	-3	-9	-4	98*
Cc1ccc(-n2c(CNc3ccc(C)c(Cl)c3)n[nH]c2=S)cc1	0	0	14	0	-21	59
CN(C)c1ccc(/C=N/NC(=O)C[n+]2ccccc2)cc1	0	0	2	26	-19	99*
CCCSc1nc(N)nc(-c2cccs2)c1C#N	0	0	-4	14	22	-5
Cc1ccc(C2C3CSCC=C3C(C#N)=C(N)C2(C#N)C#N)cc1 (centres undefined)	0	-1	26	-1	6	93*
COc1ccc(OC)c(NS(=O)(=O)c2ccc(SC)cc2)c1	0	1	-1	-5	-10	2
O=C(Nc1nnc(-c2ccncc2)o1)c1ccccc1	0	-1	10	2	-8	87*
SMILES	Efflux pump mplx	A1 inh	AHR act	VLA-4 inh	SUMO Mot1 rescue	ALR inh
CNC(=O)c1c(NC(=O)C2=COCCO2)sc2c1CCCC2	0	1	24	23	-13	81*
O=C(CNc1ccccc1)N/N=C/c1c[nH]c2ccccc12	0	0	50*	-2	-3	89*
Cc1c(N=Nc2ccc(O)cc2)c(=O)n(-c2ccccc2)n1C	0	1	56*	7	-10	1
Cc1nc2ccc(F)cc2cc1C(=O)Nc1cccc(Cl)c1C	-1	1	107*	7	-2	-2
CN(CC(=O)Nc1ccc(N2CCOCC2)cc1)C(=O)c1cccc(Cl)c1Cl	0	0	6	-11	-15	74
C=CCOc1ccc(C2NC(=S)NC3=C2CCc2ccccc23)cc1 (centres undefined)	0	0	0	7	4	-14
CC(=O)Nc1ccccc1C(=O)C(=O)NCCc1ccccc1	0	-1	0	7	-4	1
COc1ccc(C(=O)Nc2ccc(N3CCCCCC3)cc2)cc1S(=O)(=O)N1CCOCC1	0	0	-1	-11	-9	98*
O=C(Cc1cccc(C(F)(F)F)c1)OCC(=O)N1CCN(S(=O)(=O)c2ccc(Cl)cc2)CC1	0	1	1	-2	-3	-3
CN=c1scc(C)n1/N=C/c1ccc(O)cc1O	0	-13	1	15	-2	99*
O=C1CC(Nc2ccccc2)C(=O)N1c1ccc(N2CCOCC2)cc1 (centres undefined)	0	0	-1	12	7	-9
O=C(Cn1c(=O)oc2cc(S(=O)(=O)N3CCCCCC3)ccc21)NC1CCCCC1	0	1	-1	7	-12	-3
Cn1c(=O)n(CCc2ccccc2)c(=O)c2c1nc1n2CCCN1CCc1ccccc1	0	1	83*	-4	2	5
Cc1sc2nc(SCC(=O)C(C)(C)C)n(Cc3ccco3)c(=O)c2c1C	0	-1	-2	1	406	-7
CC(C)c1ccc(NC(=O)CSc2nc(=O)[nH]c3c2CCCC3)cc1	0	0	6	18	-12	-335
CCC(C)(C(=O)NC1CCCCC1)N(Cc1ccco1)C(=O)c1ccccn1 (centres undefined)	0	-1	-1	4	234	·
CC1CC/C(=N/Nc2ccccc2)C(=O)N1 (centres undefined)	0	0	1	-9	43	99*
CC1CCN(S(=O)(=O)c2cn(CC(=O)Nc3ccc(C#N)cc3)cn2)CC1	0	0	0	-1	10	0
COc1ccc(OCC(=O)Sc2ccc(C)cc2)cc1	0	0	2	1	11	98*
NC(=O)c1nsc(C(=O)N(Cc2cccnc2)C(C(=O)NC2CCCCC2)c2ccc(F)cc2)c1N (centres undefined)	0	0	-1	0	-6	·
COc1ccccc1C(=O)NC(CCSC)C(=O)OCC(=O)N1CCCC1=O (centres undefined)	0	1	0	-11	-6	·
Cn1c(SCC(=O)Nc2cc(C(C)(C)C)nn2-c2ccccc2)nc2ccccc21	0	0	3	18	52	-27
COCCNC(=O)CN1C(=O)NC2(CCCc3ccccc32)C1=O (centres undefined)	0	0	-1	4	-9	-7
Cc1ccnc(NC(=O)c2cccc(S(=O)(=O)Nc3ccc(C)cc3C)c2)c1	0	-1	61*	1	0	-3
